Screening results from PubChem BioAssay.
Rows were chosen to be rich in hits. Some 1.2% of all compounds tested hit in one or more screens of this group.
RPL19A TOR yeast: modulators of TOR pathway RPL19A-GFP in S. cerevisiae; S. cerevisiae RPL19A-GFP strain, flow cytometry, 3 h; stronger effect = lower value; percent response vs DMSO, % at 10 µM; actives 0.3% (n = 330,000);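 active = percent response vs DMSO below 50%; inconclusive = fewer than 70 events counted for the yeast strain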;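 note: median channel GFP fluorescence of the barcoded RPL19A-GFP strain; ratio of sample median GFP to plate DMSO average so 100% = DMSO; lower means less RPL19A-GFP as with rapamycin TOR inhibition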
AGP1-GFP MLPCN: alters AGP1-GFP fluorescence in TOR pathway yeast screen | S. cerevisiae AGP1-GFP multiplex flow cytometry, 3 h; GFP as percent of DMSO wells | GFP response vs DMSO, % at 10 µM | actives 0.02% (n = 320,000) | AID 2066;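 active = GFP response relative to DMSO above a set limit, near screen average plus 3 SD, cut at about 150% in these data; inconclusive = fewer than 70 cells counted for the yeast strain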;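 note: median GFP channel fluorescence of the gated AGP1 strain per well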
LAP4-GFP MLPCN: alters LAP4-GFP fluorescence in TOR pathway yeast screen; S. cerevisiae LAP4-GFP multiplex, flow cytometry GFP, 3 h; median GFP as percent of DMSO wells; GFP response vs DMSO, % at 10 µM; actives 0.34% (n = 320,000);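 active = GFP response vs DMSO above a set limit, about the screen mean plus 3 SD, cut at about 150% in these data; inconclusive = under 70 cell events counted for the yeast strain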
Pemphigus Ab inh: human desmoglein-3 autoantibody binding inhibition | P32926 | DSG3-coupled beads, scFv-anti-DSG3-GFP binding, flow cytometry; stronger effect = lower value | binding (percent of control), % at 10 µM | actives 0.48% (n = 310,000);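 active = binding more than 3 SD below its plate's average and above zero; inconclusive = below that plate limit but binding exactly zero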;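 note: hits lower antibody fragment binding to DSG3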
Target sequence (P32926 whole entry, looked up, the tested form may be a part): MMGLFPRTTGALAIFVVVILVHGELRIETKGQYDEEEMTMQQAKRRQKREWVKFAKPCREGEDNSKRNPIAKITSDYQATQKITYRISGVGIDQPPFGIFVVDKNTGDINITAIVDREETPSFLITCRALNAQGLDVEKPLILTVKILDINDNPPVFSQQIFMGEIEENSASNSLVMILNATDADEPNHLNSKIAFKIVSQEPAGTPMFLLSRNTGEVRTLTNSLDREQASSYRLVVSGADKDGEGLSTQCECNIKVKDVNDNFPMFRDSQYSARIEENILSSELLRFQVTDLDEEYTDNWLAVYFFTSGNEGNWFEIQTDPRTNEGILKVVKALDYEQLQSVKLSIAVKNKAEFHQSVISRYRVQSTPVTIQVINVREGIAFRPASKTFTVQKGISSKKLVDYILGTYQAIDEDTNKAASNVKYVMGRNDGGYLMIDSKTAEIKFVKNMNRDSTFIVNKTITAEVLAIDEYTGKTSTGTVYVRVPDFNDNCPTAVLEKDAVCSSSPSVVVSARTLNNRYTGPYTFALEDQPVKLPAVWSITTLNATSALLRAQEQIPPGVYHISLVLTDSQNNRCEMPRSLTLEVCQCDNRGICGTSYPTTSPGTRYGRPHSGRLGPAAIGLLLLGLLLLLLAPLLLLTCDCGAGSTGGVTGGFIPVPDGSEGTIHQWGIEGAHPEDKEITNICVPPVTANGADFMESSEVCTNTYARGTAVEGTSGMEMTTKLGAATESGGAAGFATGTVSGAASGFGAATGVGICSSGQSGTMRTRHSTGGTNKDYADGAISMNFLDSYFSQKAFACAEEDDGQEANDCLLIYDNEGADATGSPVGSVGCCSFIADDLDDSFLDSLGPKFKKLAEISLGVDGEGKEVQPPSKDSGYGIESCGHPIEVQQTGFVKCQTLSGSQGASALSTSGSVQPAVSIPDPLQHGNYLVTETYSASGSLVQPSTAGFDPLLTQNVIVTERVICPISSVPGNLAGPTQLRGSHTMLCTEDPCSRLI
CIT2 TOR yeast: yeast TOR pathway CIT2-GFP modulation; GFP response vs DMSO, % at 10 µM; actives 0.065% (n = 320,000); AID 2029; S. cerevisiae CIT2-GFP strain, flow cytometry, 3 h; 100 means same as DMSO wells;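 active = GFP response relative to DMSO above a set limit, near the screen mean plus 3 SD, cut at about 150% in these data; inconclusive = Fewer than 70 cells measured for a yeast strain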;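 note: ratio of well median GFP fluorescence to mean of DMSO wells on the plate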
MEP2-GFP yeast: modulators of TOR pathway MEP2-GFP in S. cerevisiae; S. cerevisiae MEP2-GFP strain, flow cytometry GFP, 3 h; 100% = DMSO control level; GFP response vs DMSO, % at 10 µM; actives 0.51% (n = 330,000);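 active = GFP response versus DMSO above a set limit, roughly screen mean plus 3 SD, cut at about 180% in these data; inconclusive = fewer than 70 cells counted for a yeast strain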;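 note: median GFP fluorescence of the barcode-gated MEP2-GFP cells per well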
Numbers without * were called inactive; [ ] = dose if it differs, or a comment.

`O=C(O)c1ccc(CSc2nc3ccccc3[nH]2)cc1` gave RPL19A TOR yeast 105, AGP1-GFP MLPCN 114, LAP4-GFP MLPCN 89, Pemphigus Ab inh 124, CIT2 TOR yeast 121 and MEP2-GFP yeast 111.
For CC1CCCC(NC(=O)CCNC(=O)c2ccc([N+](=O)[O-])cc2)C1C (configuration not stated) the results were RPL19A TOR yeast 104, AGP1-GFP MLPCN 106, LAP4-GFP MLPCN 106, Pemphigus Ab inh 107, CIT2 TOR yeast 107 and MEP2-GFP yeast 106.
C=CCOc1ccc(C(=O)n2cc(C(=O)OC)c3ccccc32)cc1 was read as RPL19A TOR yeast 99, AGP1-GFP MLPCN 90, LAP4-GFP MLPCN 106, Pemphigus Ab inh 113, CIT2 TOR yeast 92 and MEP2-GFP yeast 186*.
CC(=O)n1cc(Nc2ccc([N+](=O)[O-])cc2)c2ccccc21 was read as RPL19A TOR yeast 105, AGP1-GFP MLPCN 94, LAP4-GFP MLPCN 115, Pemphigus Ab inh 100, CIT2 TOR yeast 100 and MEP2-GFP yeast 99.
`COCCn1c(C)cc(O)c(C(=O)Nc2cccc(Cl)c2)c1=O` gave RPL19A TOR yeast 61, AGP1-GFP MLPCN 17, LAP4-GFP MLPCN 98, Pemphigus Ab inh 95, CIT2 TOR yeast inconclusive and MEP2-GFP yeast 191*[may fluoresce violet].
For CC1CCN(S(=O)(=O)c2ccc(C(=O)N3CCCC(C(F)(F)F)C3)cc2)CC1 (configuration not stated) the results were RPL19A TOR yeast 96, AGP1-GFP MLPCN 99, LAP4-GFP MLPCN 100, Pemphigus Ab inh inconclusive, CIT2 TOR yeast 91 and MEP2-GFP yeast 99.
`CC(=O)Nc1ccc(C(=O)OCC(=O)NCc2ccc3c(c2)OCO3)cc1` gave RPL19A TOR yeast 99, AGP1-GFP MLPCN 104, LAP4-GFP MLPCN 103, Pemphigus Ab inh 121, CIT2 TOR yeast 96 and MEP2-GFP yeast 109.
Screening COc1ccc(NC(=O)C2C3C=CC(C3)C2C(=O)NCc2ccco2)c(OC)c1 (configuration not stated) returned RPL19A TOR yeast 63, AGP1-GFP MLPCN 27, LAP4-GFP MLPCN 95, Pemphigus Ab inh 99, CIT2 TOR yeast 102 and MEP2-GFP yeast 195*.
Screening Cc1nc(C)n(CC(C)C(=O)N2CCN(S(=O)(=O)c3ccccc3)CC2)n1 (configuration not stated) returned RPL19A TOR yeast 40*[may fluoresce violet], AGP1-GFP MLPCN inconclusive, LAP4-GFP MLPCN inconclusive, CIT2 TOR yeast inconclusive and MEP2-GFP yeast inconclusive.
CC(NC(=O)/C=C/c1ccco1)c1nc2ccccc2n1Cc1c(Cl)cccc1Cl (configuration not stated) was read as RPL19A TOR yeast 98, AGP1-GFP MLPCN 98, LAP4-GFP MLPCN 94, Pemphigus Ab inh 101, CIT2 TOR yeast 105 and MEP2-GFP yeast 90.
CCOC(=O)c1ccc(NS(=O)(=O)c2ccc3c(c2)n(C)c(=O)n3C)cc1 was read as RPL19A TOR yeast 99, AGP1-GFP MLPCN 90, LAP4-GFP MLPCN 84, Pemphigus Ab inh inconclusive, CIT2 TOR yeast 88 and MEP2-GFP yeast 102.
C#CCN(C[C@H]1[C@H](OC(=O)NCc2ccccc2)[C@H](OC(=O)NCc2ccccc2)C[C@H]2C(=O)N(c3ccccc3)C(=O)[C@@H]12)S(=O)(=O)c1ccc(C)cc1 was read as Pemphigus Ab inh 89*.
O=C(Cn1nnc2ccccc21)c1ccc(Br)cc1 was read as RPL19A TOR yeast 98, AGP1-GFP MLPCN 100, LAP4-GFP MLPCN 104, Pemphigus Ab inh 13*, CIT2 TOR yeast 99 and MEP2-GFP yeast 104.
For COCCNc1nc(-c2cc(C)n(CCc3ccc(OC)cc3)c2C)cs1 the results were RPL19A TOR yeast 97, AGP1-GFP MLPCN 93, LAP4-GFP MLPCN 84, Pemphigus Ab inh 89*, CIT2 TOR yeast 100 and MEP2-GFP yeast 96.
For COc1ccccc1CNc1nc(-c2cc(C)n(C)c2C)cs1 the results were Pemphigus Ab inh 96.
CCOc1ccc(-n2c(-c3ccccc3)nnc2-c2ccccc2)cc1 was read as RPL19A TOR yeast 45*[may fluoresce violet], LAP4-GFP MLPCN 79, Pemphigus Ab inh 91, CIT2 TOR yeast inconclusive and MEP2-GFP yeast 252*[may fluoresce violet].
Screening O=C1c2ccc(Br)cc2C(=O)N1c1ccc(Cc2ccncc2)cc1 returned Pemphigus Ab inh 93.
